Data from PubChem BioAssay (Tox21).
Records with an inconclusive call do not appear. Calls of active or inactive are those of the source. Unless noted, calls come from the whole dose curve; as a rule, active = well fitted curve in the direction sought with a large enough effect in the repeat runs; inconclusive = weak or mixed curves; inactive = no such curve, though single readings can be large; an effect the other way counts as inactive or inconclusive.

What was measured:
[1] = qHTS assay to identify small molecule antagonists of the constitutive androstane receptor (CAR) signaling pathway - cell viability counter screen (AID 1224837); note: nearly all actives have a fitted effect of over 45% in size; note: potency is the fitted concentration of half-maximal effect
Procedure, shortened: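 Read-out: CellTiter-Fluor fluorescence after 23 hr at 37 C/5% CO2. Cells: HepG2 double-stable for hCAR and CYP2B6-2.2kb. Compounds tested at 15 concentrations in the presence of CITCO, final concentration 50 nM.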

[2] = target: Nuclear receptor subfamily 1 group I member 3 (Homo sapiens) (UniProt Q14994); test: qHTS assay to identify small molecule antagonists of the constitutive androstane receptor (CAR) signaling pathway (AID 1224838);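 note: HepG2 cells stably expressing hCAR with CYP2B6 luciferase reporter stimulated by CITCO; nearly all actives have a fitted effect of over 40% in size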; note: potency is the fitted concentration of half-maximal effect
Chain of Nuclear receptor subfamily 1 group I member 3 (Homo sapiens) (Q14994 whole entry, looked up): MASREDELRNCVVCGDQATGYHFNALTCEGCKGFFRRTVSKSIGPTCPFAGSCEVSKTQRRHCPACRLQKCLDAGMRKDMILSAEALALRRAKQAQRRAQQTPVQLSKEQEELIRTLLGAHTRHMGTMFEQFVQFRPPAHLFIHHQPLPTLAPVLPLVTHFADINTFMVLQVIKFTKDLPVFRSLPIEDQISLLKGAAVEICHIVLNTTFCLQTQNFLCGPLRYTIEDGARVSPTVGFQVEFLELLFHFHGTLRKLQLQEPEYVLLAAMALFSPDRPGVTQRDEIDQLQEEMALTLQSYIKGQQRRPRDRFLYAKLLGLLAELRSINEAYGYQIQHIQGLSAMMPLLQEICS
Procedure, shortened: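 Read-out: ONE-Glo luciferase luminescence after 30 min at room temperature. HepG2-CYP2B6-hCAR double-stable cells, compounds in 15-point titration plus 50 nM CITCO final, 24 h at 37 C/5% CO2.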

[3] = qHTS assay to identify small molecule antagonists of the estrogen related receptor signaling pathway with the pleiotropic PPARgamma coactivator (PGC) from Tox21 10K library - cell viability counter screen (AID 1224840; active = well fitted cell-killing curve with a large enough effect in the repeat runs, not every such curve was filed as active; note: nearly all actives have a fitted effect of over 40% in size)
Procedure, shortened: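 Fluorescence read-out of CellTiter-Fluor viability reagent, added after cells had been exposed to compound in DMSO for 17.5 h at 37 C; 30 min development at 37 C/5% CO2. Cells: PGC/ERR line, 2,000/well.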

[4] = target: Thyrotropin receptor (Homo sapiens) (UniProt P16473); test: qHTS assay to identify small molecule agonists of the thyroid stimulating hormone receptor (TSHR) signaling pathway (AID 1224843; calls by dose curve; note: nearly all actives have a fitted effect of over 45% in size)
Chain of Thyrotropin receptor (Homo sapiens) (P16473 whole entry, looked up): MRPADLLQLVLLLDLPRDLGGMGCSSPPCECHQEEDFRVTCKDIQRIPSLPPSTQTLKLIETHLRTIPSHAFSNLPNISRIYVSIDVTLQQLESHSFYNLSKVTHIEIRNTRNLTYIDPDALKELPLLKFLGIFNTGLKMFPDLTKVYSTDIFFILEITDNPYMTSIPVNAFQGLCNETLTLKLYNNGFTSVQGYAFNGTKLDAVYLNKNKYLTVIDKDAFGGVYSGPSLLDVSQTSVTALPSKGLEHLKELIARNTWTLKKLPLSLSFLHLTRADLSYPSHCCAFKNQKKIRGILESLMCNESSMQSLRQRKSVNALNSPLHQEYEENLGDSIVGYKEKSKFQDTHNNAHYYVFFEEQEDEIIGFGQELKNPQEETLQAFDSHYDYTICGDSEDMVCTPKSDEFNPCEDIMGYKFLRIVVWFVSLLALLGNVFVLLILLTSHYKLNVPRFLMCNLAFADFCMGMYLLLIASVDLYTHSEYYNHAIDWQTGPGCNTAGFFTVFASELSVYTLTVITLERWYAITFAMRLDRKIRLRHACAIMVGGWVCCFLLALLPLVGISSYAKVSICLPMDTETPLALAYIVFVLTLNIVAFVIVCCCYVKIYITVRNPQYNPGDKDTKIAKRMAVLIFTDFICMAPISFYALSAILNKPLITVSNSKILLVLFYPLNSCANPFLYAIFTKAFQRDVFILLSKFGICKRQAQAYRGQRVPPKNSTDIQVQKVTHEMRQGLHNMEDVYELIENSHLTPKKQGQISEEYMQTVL
Procedure, shortened: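 Agonist-mode screen: TSHR HEK293 cells received test chemicals for half an hour at room temperature, then HTRF cAMP detection reagents for one hour prior to fluorescence measurement. Each chemical ran as a 15-concentration series, triplicated.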

[5] = qHTS assay to identify small molecule agonists of the hypoxia (HIF-1) signaling pathway - cell viability counter screen (AID 1224844; calls by dose curve; note: nearly all actives have a fitted effect of over 50% in size; note: potency is the fitted concentration of half-maximal effect)
Procedure, shortened: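 CellTiter-Glo luminescence read-out, 30 min RT, taken in the same wells as the beta-lactamase HRE reporter assay; HRE-bla ME-180 cells, 0.5% dialyzed FBS, 17 hr compound treatment at 37C, 5% CO2.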

[6] = qHTS assay to identify small molecule agonists of H2AX (AID 1224845; active = well fitted activation curve with a large enough effect in the signal ratio in the repeat runs, not every such curve was filed as active; the % refers to the signal ratio)
Procedure, shortened: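 Wild-type CHO-K1 cells, plated overnight, exposed 3hr at 37C to 15 concentrations (0.76% DMSO final). Lysed, then HTRF anti-pH2AX (S139) cryptate and anti-H2AX-d2 antibodies, 24 hr room temperature; 665/620 nm emission read.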

[7] = qHTS assay to identify small molecule agonists of the hypoxia (HIF-1) signaling pathway (AID 1224846; active = well fitted activation curve with a large enough effect in the signal ratio in the repeat runs, not every such curve was filed as active; the % refers to the signal ratio)
Procedure, shortened: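 Beta-lactamase FRET read-out (CCF4-AM substrate) from ME-180 cells carrying an HRE-driven bla reporter, after 17 hrs compound exposure at 37C/5% CO2. Cells were seeded at 2,000 per well in 0.5% dialyzed FBS medium and preincubated 5 hrs.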

[8] = qHTS assay to identify small molecule agonists of H2AX - cell viability counter screen (AID 1224847; calls by dose curve; note: nearly all actives have a fitted effect of over 30% in size; note: potency is the fitted concentration of half-maximal effect)
Procedure, shortened: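 Viability of CHO-K1 (wild type) cells after 3 hr compound exposure was measured by CellTiter-Glo luminescence.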

[9] = qHTS RealTime-Glo MT Cell Viability Assay in HepG2 cells - 24 hour (AID 1224867); note: nearly all actives have a fitted effect of over 50% in size
Procedure, shortened: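 Real-time, nonlytic viability: 600 HepG2 cells/well mixed with NanoLuc enzyme plus prosubstrate; 5 h settle, compound (DMSO) added by pintool; luminescence monitored over 40 h at 37 C.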

[10] = qHTS RealTime-Glo MT Cell Viability Assay in HEK293 cells - 32 hour (AID 1224868); note: nearly all actives have a fitted effect of over 50% in size; note: potency is the fitted concentration of half-maximal effect
Procedure, shortened: (§1)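 Cells + reagent dispensed (600 cells/well, HEK293) → 5 h at 37 C/5% CO2 → 23 nL compound in DMSO pinned → 40 h at 37 C → luminescence read at 0, 8, 16, 24, 32, 40 h.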

[11] = A CellTox Green Cytotoxicity Assay to monitor cytotoxicity in HEK293 cells - 0 hour (AID 1224869); note: nearly all actives have a fitted effect of over 50% in size
Procedure, shortened: (§2)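 Read-out: fluorescence of a cell-impermeant cyanine dye staining DNA of dead cells, proportional to cytotoxicity. HEK293, 600 cells/well with reagent, compound (23 nL DMSO) added after 5 h; reads at 0, 8, 16, 24, 32, 40 h.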

[12] = qHTS RealTime-Glo MT Cell Viability Assay in HepG2 cells - 40 hour (AID 1224870); note: nearly all actives have a fitted effect of over 50% in size
Procedure, shortened: (§3)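 HepG2 cells (600/well) mixed with RealTime-Glo MT reagent, settled 5 h at 37 C/5% CO2 before compound addition. Nonlytic NanoLuc luminescence from viable-cell prosubstrate reduction read repeatedly during 40 h treatment at 37 C.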

[13] = A CellTox Green Cytotoxicity Assay to monitor cytotoxicity in HEK293 cells - 40 hour (AID 1224871); note: nearly all actives have a fitted effect of over 45% in size; note: potency is the fitted concentration of half-maximal effect
Procedure, shortened: as §2

[14] = qHTS RealTime-Glo MT Cell Viability Assay in HEK293 cells - 16 hour (AID 1224872)
Procedure, shortened: as §1

[15] = qHTS RealTime-Glo MT Cell Viability Assay in HepG2 cells - 8 hour (AID 1224873); note: nearly all actives have a fitted effect of over 55% in size
Procedure, shortened: as §3

[16] = qHTS assay to identify small molecule antagonists of the estrogen related receptor signaling pathway with the pleiotropic PPARgamma coactivator (PGC) from Tox21 10K library (AID 1224841; call rule not given here)
Procedure, shortened: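 Luminescence read-out (One-Glo luciferase reagent, 30 min at room temperature) from PGC/ERR cells exposed to DMSO-dissolved test compounds for 18 h at 37 C; cells, 2,000 per well, had been preincubated 6 h before compound transfer.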

[17] = qHTS assay to identify small molecule agonists of the estrogen related receptor signaling pathway with the pleiotropic PPARgamma coactivator (PGC) from Tox21 10K library (AID 1224842); note: nearly all actives have a fitted effect of over 15% in size
Procedure, shortened: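 PGC/ERR reporter cell line, 2,000 cells per well, incubated 6 h at 37 C before 23 nL compound in DMSO was added. After 18 h at 37 C, One-Glo luminescence read following 30 min at room temperature.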

[18] = qHTS assay to identify small molecule antagonists of the estrogen related receptor (ERR) signaling pathway from Tox21 library (AID 1224848); note: nearly all actives have a fitted effect of over 50% in size; note: potency is the fitted concentration of half-maximal effect
Procedure, shortened: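 Quantitative high-throughput format: ERR reporter cells (2,000/well) pre-incubated 6 h, treated 18 h at 37 C with compounds in DMSO alongside positive and negative controls, then read by ONE-Glo luminescence.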

[19] = qHTS assay to identify small molecule agonists of the estrogen related receptor (ERR) signaling pathway from Tox21 library (AID 1224849; calls by dose curve; note: nearly all actives have a fitted effect of over 15% in size); settings: ERR reporter cell line, ONE-Glo luciferase, 18 h; at 92.4 µM (top of the series) unless noted
Procedure, shortened: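 Luminescence readout (ONE-Glo, 30 min RT) after 18 h compound exposure at 37 C of NTP-supplied ERR reporter cells; cells were plated 6 h before compound addition by pin tool.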

[20] = target: Nuclear receptor subfamily 1 group I member 3 (Homo sapiens) (UniProt Q14994); test: qHTS assay to identify small molecule agonists of the constitutive androstane receptor (CAR) signaling pathway (AID 1224839);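 note: HepG2 cells stably carrying human CAR and a CYP2B6 luciferase reporter; nearly all actives have a fitted effect of over 15% in size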
Procedure, shortened: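 Stable hCAR/CYP2B6-2.2kb HepG2 line in DMEM with 10% FBS; compounds (15 concentrations) and 0.75 uM PK11195 final, 24 h at 37 C/5% CO2, then ONE-Glo luminescence after 30 min.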
% is set by controls: 0 for no effect and ±100 for the full control effect.

CC1(C)[C@H]2CC[C@]1(C)[C@H](O)C2
active: Potency [8] 1.6 µM
inactive: Potency [1] | Potency [2] | Potency [3] | Potency [4] | Potency [5] | Potency [6] | outcome [7] | Potency [9] | Potency [10] | Potency [11] | Potency [12] | Potency [13] | Potency [14] | Potency [15]

Cc1ccccc1N=Nc1ccc(N=Nc2c(O)ccc3ccccc23)c(C)c1
inactive: Potency [1] | Potency [2] | Potency [3] | Potency [16] | Potency [17] | Potency [4] | Potency [5] | outcome [7] | Potency [18] | activity change, positive = activation [19] 11.4% [at 42.5 µM] | Potency [9] | Potency [10] | Potency [11] | Potency [12] | Potency [13] | Potency [14] | Potency [15]

O=[N+]([O-])c1cc[n+]([O-])cc1
active: Potency [1] 30.6 µM | Potency [2] 43.3 µM
inactive: Potency [20] | Potency [5] | outcome [7] | Potency [8] | Potency [10] | Potency [11] | Potency [13] | Potency [14] | Potency [15]

CC(C)(C)c1ccc(S)cc1
inactive: Potency [1] | Potency [2] | Potency [3] | Potency [4] | Potency [5] | outcome [7] | Potency [8] | Potency [9] | Potency [10] | Potency [11] | Potency [12] | Potency [13] | Potency [14] | Potency [15]

CN(C)CC[C@@H](c1ccc(Br)cc1)c1ccccn1
inactive: Potency [1] | Potency [2] | Potency [20] | Potency [5] | Potency [8] | Potency [9] | Potency [10] | Potency [11] | Potency [12] | Potency [13] | Potency [14] | Potency [15]

Cc1ccc(O)c([C@H](CCN(C(C)C)C(C)C)c2ccccc2)c1
inactive: Potency [1] | Potency [2] | Potency [20] | Potency [4] | Potency [6] | outcome [7] | Potency [8] | Potency [9] | Potency [10] | Potency [11] | Potency [12] | Potency [13] | Potency [14] | Potency [15]

O=S(=O)(O)c1ccc(O)c2ncccc12
inactive: Potency [1] | Potency [2] | Potency [3] | Potency [4] | Potency [5] | Potency [6] | outcome [7] | Potency [9] | Potency [10] | Potency [11] | Potency [12] | Potency [13] | Potency [14] | Potency [15]

O=C=NC1CCC(CC2CCC(N=C=O)CC2)CC1 (configuration not stated)
active: Potency [13] 49 µM
inactive: Potency [1] | Potency [2] | Potency [20] | Potency [4] | Potency [5] | Potency [6] | outcome [7] | Potency [8] | Potency [9] | Potency [10] | Potency [11] | Potency [12] | Potency [14] | Potency [15]

O=c1c2ccccc2nnn1CCl
inactive: Potency [1] | Potency [2] | Potency [3] | Potency [5] | Potency [6] | outcome [7] | Potency [8] | Potency [9] | Potency [10] | Potency [11] | Potency [12] | Potency [13] | Potency [14] | Potency [15]

CN(C(=O)CCCOc1ccc2[nH]c(=O)ccc2c1)C1CCCCC1
inactive: Potency [1] | Potency [2] | Potency [16] | Potency [17] | Potency [5] | Potency [6] | Potency [8] | activity change, positive = activation [19] -12.9% [at 42.5 µM] | Potency [9] | Potency [11] | Potency [12] | Potency [13] | Potency [15]

O=C(O)C1CCC(C(=O)O)CC1 (configuration not stated)
inactive: Potency [1] | Potency [20] | Potency [3] | Potency [16] | Potency [17] | Potency [4] | Potency [5] | Potency [6] | outcome [7] | Potency [8] | Potency [18] | Potency [9] | Potency [10] | Potency [11] | Potency [12] | Potency [13] | Potency [14] | Potency [15]

O=C(Nc1ccccc1)OCC(CN1CCCCC1)OC(=O)Nc1ccccc1 (configuration not stated)
active: Potency [10] 21.3 µM
inactive: Potency [1] | Potency [2] | Potency [20] | Potency [4] | Potency [5] | Potency [6] | Potency [9] | Potency [11] | Potency [12] | Potency [13] | Potency [15]

CC(=O)SCc1ccco1
inactive: Potency [1] | Potency [2] | Potency [20] | Potency [5] | Potency [6] | outcome [7] | Potency [8] | Potency [9] | Potency [10] | Potency [11] | Potency [12] | Potency [13] | Potency [14] | Potency [15]

O=C(O)Cn1c(C(=O)Nc2nc(-c3ccccc3Cl)cs2)cc2ccccc21
active: Potency [5] 8.49 µM
inactive: Potency [1] | Potency [2] | Potency [3] | Potency [16] | Potency [17] | Potency [4] | Potency [6] | Potency [18] | Potency [9] | Potency [10] | Potency [11] | Potency [12] | Potency [13] | Potency [14] | Potency [15]

CN1CCC[C@@H]1c1cccnc1
inactive: Potency [1] | Potency [2] | Potency [3] | Potency [5] | Potency [6] | Potency [8] | Potency [9] | Potency [10] | Potency [11] | Potency [12] | Potency [13] | Potency [14] | Potency [15]

C1=Cc2ccccc2C1
inactive: Potency [1] | Potency [2] | Potency [3] | Potency [16] | Potency [17] | Potency [5] | Potency [6] | outcome [7] | Potency [8] | Potency [18] | activity change, positive = activation [19] 2.75% | Potency [9] | Potency [10] | Potency [11] | Potency [12] | Potency [13] | Potency [14] | Potency [15]

CCOc1ccc2[nH]cc(C(=O)NCc3ccccc3)c(=O)c2n1
inactive: Potency [1] | Potency [2] | Potency [3] | Potency [17] | Potency [4] | Potency [5] | Potency [6] | outcome [7] | Potency [8] | activity change, positive = activation [19] -48.4% | Potency [9] | Potency [10] | Potency [11] | Potency [12] | Potency [13] | Potency [14]
active: Potency [18] 24.3 µM
